For assay [1], the target named is Calcium and integrin-binding protein 1 (Homo sapiens) (UniProt Q99828). Nature of the assay: Primary qHTS for Identification of Calcium Integrin Binding Protein 1 (CIB1) Competitor (AID 1508620). Also: top concentration of the series differs between compounds. In short, it runs like this: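 Fluorescence polarization competition: GST-tagged CIB1 (1 uM final) preincubated with compound 15 min at room temperature, then FITC-labelled alphaIIb peptide (100 nM final) added. After 15 min at room temperature, polarization read at Ex 480/Em 540.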
Chain of Calcium and integrin-binding protein 1 (Homo sapiens) (Q99828 whole entry, looked up): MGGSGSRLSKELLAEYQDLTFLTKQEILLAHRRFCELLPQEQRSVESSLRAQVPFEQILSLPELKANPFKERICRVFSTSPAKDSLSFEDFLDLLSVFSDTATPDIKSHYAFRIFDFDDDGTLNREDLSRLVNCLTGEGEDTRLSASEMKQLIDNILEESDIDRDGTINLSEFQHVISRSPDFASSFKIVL
(In general: qHTS replaces the single test concentration by a dilution series.)

The nature of assay [2]: Primary qHTS for inhibitors of nuclear receptor binding SET domain protein 2 (NSD2) in an isogenic RCH-ACV NSD2 p.E1099K mutant (9B) (AID 1645876). Also: nearly all actives have a fitted effect of over 70% in size.

Inconclusive results are not listed. Unmarked numbers belong to inactive results. Active and inactive are the calls of the source. Calls follow the shape of the dose curve; as a rule, active = well fitted inhibition curve with a large enough effect; inconclusive = small, poorly fitted or top-dose-only effect; inactive = flat fitted curve, though single readings scatter.
% is scaled to controls: 0 for no effect and ±100 for the full control effect.

Take `Cc1ccccc1N1CCN(S(=O)(=O)C[C@]23CC[C@H](C[C@@H]2NC(=O)[C@@H](N)CCS(C)(=O)=O)C3(C)C)CC1`: the Potency result in assay [1] and in assay [2] was “inactive” each time.

On to `CC(O)C/C=C/C=C/C(=O)OC1C=C2COC(=O)C2(O)C2(C)CCCC(C)(C)C12` (stereo unspecified), for which the Potency entry in assay [1] and in assay [2] was “inactive” throughout.

For `CC1CC(=O)C2C(O)(C1)CC(O)C13OC1c1c(O)cccc1C(=O)C23O` (stereo unspecified), the Potency result in assay [1] and in assay [2] was “inactive” each time.

In the case of `COc1c(C)c(OCC=C(C)C)cc2c1COC2=O`, the Potency result in assay [1] and in assay [2] was “inactive” in each case.

Take `C[C@H]1CC[C@@]2(OC1)O[C@H]1CC3C4CC[C@H]5C[C@@H](O[C@@H]6O[C@H](CO)[C@H](O[C@@H]7O[C@H](CO)[C@@H](O)[C@H](O[C@@H]8OC[C@@H](O)[C@H](O)[C@H]8O)[C@H]7O[C@@H]7O[C@H](CO)[C@@H](O)[C@H](O)[C@H]7O)[C@H](O)[C@H]6O)[C@H](O)C[C@]5(C)C4=CC(=O)[C@]3(C)[C@H]1[C@@H]2C` (stereo partly specified): in assay [1], the Potency result was “inactive”. Besides, the activity change, negative = viability loss in assay [2] is -21.3% [at 9.23 µM].

As to `C/C=C1\[C@H](O[C@@H]2O[C@H](CO)[C@@H](O)[C@H](O)[C@H]2O)OC=C(C(=O)OCCc2ccc(O)cc2)[C@H]1CC(=O)OCCc1ccc(O)cc1`, the Potency entry in assay [1] and in assay [2] was “inactive” each time.

For the compound `CCCC1=CC2=C(CO1)C(=O)C(C)(O)C(OC(=O)c1c(C)cc(OC)cc1O)C2` (stereo unspecified), the Potency result in assay [1] and in assay [2] was “inactive” each time.

On to `CC1(C)CC[C@]2(C(=O)O)CC[C@]3(C)C(=CCC4[C@@]5(C)CC[C@H](O[C@@H]6O[C@H](C(=O)O)[C@@H](O)[C@H](O[C@@H]7O[C@H](CO)[C@H](O)[C@H](O)[C@H]7O)[C@H]6O[C@@H]6O[C@H](CO)[C@@H](O)[C@H](O)[C@H]6O)C(C)(C)C5CC[C@]43C)[C@@H]2C1` (stereo partly specified), for which the activity change, negative = inhibition in assay [1] was 10.7% [at 12.4 µM]. For the same compound, in assay [2], the activity change, negative = viability loss is -9.66% [at 4.96 µM].
